Measured values as given in PubChem BioAssay AID504333 (National Center for Advancing Translational Sciences (NCATS), 2011).
Hit rate of the full screen: of about 360,000 compounds, about 16,000 (4.4%) were called active. A call without a number means that no potency is given here. Another 9% or so got no clear call; they are omitted. The call rests on the fitted dose curve; in most records, active means well fitted inhibition curve with a large enough effect; inconclusive means small, poorly fitted or top-dose-only effect; inactive means no such curve, though single readings can be large or run the other way. Only a selection was taken, and actives are over-represented in it overall.

Molecular target: Bromodomain adjacent to zinc finger domain protein 2B (Homo sapiens) (UniProt Q9UIF8)
Assay: qHTS Assay for Inhibitors of BAZ2B; further: nearly all actives have a fitted effect of over 60% in size
Conditions: AlphaScreen BAZ2B-H3K14Ac peptide displacement; series mostly up to 114 µM
Outline: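 Compounds, titrated to a top concentration of 110 uM, were incubated 30 min at room temperature with preformed BAZ2B/acetyl-K14 H3 peptide complex (50 nM each). Proximity signal was measured by AlphaScreen after 20 min with beads.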
Potency means the concentration at half of the fitted maximal effect.

Sequence of Bromodomain adjacent to zinc finger domain protein 2B (Homo sapiens) (Q9UIF8 whole entry, looked up, the tested form may be a part): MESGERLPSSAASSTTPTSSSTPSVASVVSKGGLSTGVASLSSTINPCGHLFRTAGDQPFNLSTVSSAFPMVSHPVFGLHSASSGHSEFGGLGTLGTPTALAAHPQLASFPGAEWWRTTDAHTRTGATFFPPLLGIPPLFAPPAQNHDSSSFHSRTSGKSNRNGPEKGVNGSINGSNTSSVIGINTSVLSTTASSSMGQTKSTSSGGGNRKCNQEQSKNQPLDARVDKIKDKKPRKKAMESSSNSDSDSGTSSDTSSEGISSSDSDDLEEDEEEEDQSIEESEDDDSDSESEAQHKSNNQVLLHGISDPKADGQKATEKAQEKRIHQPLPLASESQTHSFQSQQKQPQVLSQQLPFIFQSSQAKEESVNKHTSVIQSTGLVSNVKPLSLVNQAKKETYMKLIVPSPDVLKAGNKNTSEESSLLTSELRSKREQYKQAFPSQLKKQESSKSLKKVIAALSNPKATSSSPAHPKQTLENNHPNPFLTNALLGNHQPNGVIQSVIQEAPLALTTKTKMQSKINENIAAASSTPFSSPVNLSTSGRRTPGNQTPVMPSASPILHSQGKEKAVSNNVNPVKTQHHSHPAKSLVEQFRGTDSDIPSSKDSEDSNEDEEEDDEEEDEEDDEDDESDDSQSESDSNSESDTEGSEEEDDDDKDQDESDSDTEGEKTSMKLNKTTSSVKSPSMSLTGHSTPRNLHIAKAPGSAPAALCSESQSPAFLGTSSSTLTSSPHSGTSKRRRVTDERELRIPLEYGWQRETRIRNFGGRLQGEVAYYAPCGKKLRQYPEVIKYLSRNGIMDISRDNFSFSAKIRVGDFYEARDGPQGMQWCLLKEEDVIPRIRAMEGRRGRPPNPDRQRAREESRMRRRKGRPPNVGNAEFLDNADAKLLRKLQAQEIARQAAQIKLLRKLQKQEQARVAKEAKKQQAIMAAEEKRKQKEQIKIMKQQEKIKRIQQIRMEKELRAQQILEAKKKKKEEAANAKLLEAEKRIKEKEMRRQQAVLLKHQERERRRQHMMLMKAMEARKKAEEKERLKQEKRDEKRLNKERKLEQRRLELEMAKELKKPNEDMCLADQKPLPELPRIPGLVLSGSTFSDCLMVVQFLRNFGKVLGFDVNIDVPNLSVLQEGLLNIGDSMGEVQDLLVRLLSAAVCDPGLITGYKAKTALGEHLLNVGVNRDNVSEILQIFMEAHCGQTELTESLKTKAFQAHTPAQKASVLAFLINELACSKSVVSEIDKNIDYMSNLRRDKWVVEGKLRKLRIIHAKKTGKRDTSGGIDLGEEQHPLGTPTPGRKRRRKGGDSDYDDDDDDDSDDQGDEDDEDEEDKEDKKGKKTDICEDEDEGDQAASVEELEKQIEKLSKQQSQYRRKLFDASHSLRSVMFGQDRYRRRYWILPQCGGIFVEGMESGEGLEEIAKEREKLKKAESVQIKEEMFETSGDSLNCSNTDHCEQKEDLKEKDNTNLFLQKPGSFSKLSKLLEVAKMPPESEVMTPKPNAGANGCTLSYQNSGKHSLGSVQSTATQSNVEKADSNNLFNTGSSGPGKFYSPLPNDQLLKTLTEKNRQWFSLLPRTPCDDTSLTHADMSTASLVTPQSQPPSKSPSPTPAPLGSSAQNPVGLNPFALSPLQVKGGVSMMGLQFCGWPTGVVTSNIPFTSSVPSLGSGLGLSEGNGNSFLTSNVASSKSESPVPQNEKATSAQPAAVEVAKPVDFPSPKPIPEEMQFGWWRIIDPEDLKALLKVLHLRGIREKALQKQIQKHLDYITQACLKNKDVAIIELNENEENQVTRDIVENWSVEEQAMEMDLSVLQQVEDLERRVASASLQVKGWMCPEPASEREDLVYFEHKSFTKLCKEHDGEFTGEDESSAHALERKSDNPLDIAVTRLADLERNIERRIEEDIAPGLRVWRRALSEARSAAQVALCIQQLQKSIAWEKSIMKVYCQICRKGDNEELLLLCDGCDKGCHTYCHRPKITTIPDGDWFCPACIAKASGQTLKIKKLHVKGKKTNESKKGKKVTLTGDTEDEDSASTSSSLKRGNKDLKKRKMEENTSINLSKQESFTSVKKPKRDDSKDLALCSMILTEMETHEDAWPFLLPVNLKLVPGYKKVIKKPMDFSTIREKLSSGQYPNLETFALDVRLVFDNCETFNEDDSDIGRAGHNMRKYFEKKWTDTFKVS

Structure (SMILES) | Potency
CCCCCCn1nnc2sc(-c3ccccc3)cc2c1=O | inactive
COc1ccc(-c2nc3scc(CCNS(=O)(=O)c4cc(F)ccc4OC)n3n2)cc1OC | inactive
Cc1c(NS(=O)(=O)c2ccc(NC3CCCC3)c([N+](=O)[O-])c2)c(=O)n(-c2ccccc2)n1C | inactive
O=C(CN1CCCCCC1)Nc1ccc(Br)cc1[N+](=O)[O-] | 15.8 µM (active)
c1ccc(C2=Nc3cccc4cccc(c34)N2)cc1 | inactive
CCn1cc2nc(SCc3cccc(F)c3)n(CCc3ccccc3)c(=O)c2n1 | inactive
Cc1ccc(Cl)cc1NC(=O)CSc1nc2ccccc2nc1Cc1ccccc1 | inactive
COc1ccccc1-n1c(C)nc2cc(C(=O)NCc3ccc4c(c3)OCO4)ccc21 | inactive
CCC(CC)C(=O)N1CCc2cc(OC)c(OC)cc2C1COc1ccc(F)cc1 (stereo not drawn) | inactive
CCc1ccccc1NC(=O)Cn1c(=O)n(CC2CCC(C(=O)NCCc3ccccc3)CC2)c(=O)c2ccccc21 (stereo not drawn) | inactive
N#C/C(=C\c1ccc(O)c(O)c1)C(=O)NCc1ccccc1 | 12.6 µM (active)
O=C(CSc1nccn1-c1ccc(F)cc1)Nc1cccc2ccccc12 | 7.94 µM (active)
CCOc1ccc(OCC)c(NC(=O)c2cc(C)nc3c2c(C)nn3-c2cccc(Cl)c2C)c1 | inactive
Cc1nn(C(C)C(=O)Nc2ccc(C(C)C)cc2)c(=O)c2c1sc1ccccc12 (stereo not drawn) | inactive
CC(C)CC(=O)N1CCN(Cc2cccc(Cl)c2)CC1 | inactive
N#Cc1nc(-c2ccc(OCc3ccccc3)cc2)oc1NCCCN1CCOCC1 | 50.1 µM (active)
COc1ccc(OC)c2[nH]c(=O)c(CCNC(=O)C(C)(C)C)cc12 | inactive
COCc1ccc(C(=O)N2CCc3c([nH]c4ccccc34)C2c2ccccn2)s1 (stereo not drawn) | 35.5 µM (active)
COc1ccc(-c2cc(C(=O)N(C)Cc3ccccc3)c3ccccc3n2)cc1 | inactive
COc1cc(OC)cc(C(=O)NCCc2csc3nc(-c4ccccc4F)nn23)c1 | inactive
O=C(NCCc1ccc(Cl)cc1)c1cccc(N2CCCC2=O)c1 | inactive

Structure (SMILES) | Potency
O=C(CN1CCCCCC1)NCCN1C(=O)S/C(=C\c2ccccc2Cl)C1=O | inactive
CC(=O)c1cc(-c2ccccc2)n(CCC(=O)NC2CCCCCC2)c1C | 50.1 µM (active)
CC(C)c1cc(CN2CCOCC2)cc(C(C)C)c1O | inactive
Cc1cccc(S(=O)(=O)c2cn(Cc3ccccc3)c3cc(N4CCOCC4)c(F)cc3c2=O)c1 | inactive
O=C(O)c1ccccc1NC(=O)c1ccccc1-c1ccccc1C(=O)O | inactive
Cc1ccc(NC(=O)CSc2nc3c([nH]c4ccccc43)c(=O)n2-c2ccccc2)cc1Cl | inactive
CCOc1ccc(N(CC)C(=O)c2noc3c2COc2ccc(C)cc2-3)cc1 | inactive
CC1CC(c2ccccc2)n2nc(NC(=O)c3cccs3)nc2N1 (stereo not drawn) | 79.4 µM (active)
COc1ccc(N2CCN(Cc3ccc(Br)s3)CC2)cc1 | 17.8 µM (active)
O=C(CSc1nc2c(c(=O)[nH]1)CN(Cc1ccc3c(c1)OCO3)CC2)Nc1cc(F)ccc1F | inactive
O=C(CC1Oc2ccc(Cl)cc2NC1=O)NCc1ccccc1 (stereo not drawn) | inactive
CCOc1ccc(OCC)c(NC(=O)c2c(C)nn(-c3ccccc3)c2-n2cccc2)c1 | inactive
Cc1cc(OCCCN2CCN(Cc3ccccc3)CC2)ccc1[N+](=O)[O-] | 17.8 µM (active)
CCn1c(CN2CCC(C)CC2)nc2cc(NC(=O)c3ccccc3[N+](=O)[O-])ccc21 | inactive
COc1ccc(Cl)cc1NC(=O)CCC(=O)c1ccc(C)cc1 | inactive
Cc1cc(Cl)ccc1NC(=O)Cc1ccc(NC(=O)N2CCCCc3ccccc32)cc1 | inactive
COc1cccc(NC(=O)CSC2=Nc3ccccc3C3=NC(CC(=O)NC4CCCCC4)C(=O)N23)c1 (stereo not drawn) | inactive
Cc1cc2[nH]ncc2cc1NC(=S)NC(=O)c1ccccc1 | inactive
Cc1cc(C)c(NC(=O)CCc2c(C)nc3c(c(C)nn3C(C)(C)C)c2C)c(C)c1 | inactive
Cc1cccc(N2CCN(C(=O)Cn3ncc4c5ccccc5n(C)c4c3=O)CC2C)c1 (stereo not drawn) | inactive
Cc1nn(C(C)C(=O)NCCC2=CCCCC2)c(=O)c2nn(-c3ccccc3)c(C)c12 (stereo not drawn) | inactive

Structure (SMILES) | Potency
Cc1cccn2c(=O)c3cc(C(=O)NC(C)c4ccccc4)c(=N)n(CCCO)c3nc12 (stereo not drawn) | inactive
CCOc1ccc(-n2c(O)c(/C=N/Nc3nc(C)cc(C)n3)c3ccccc3c2=O)cc1 | inactive
COc1ccc(-c2nnc(SCC(=O)c3ccco3)n2-c2ccccc2)cc1 | inactive
COc1ccc(-c2csc(NC(=O)COC(=O)c3ccc(Br)o3)n2)cc1 | inactive
O=C(CNCCC1=CCCCC1)Nc1ccccc1N1CCCCCC1 | 56.2 µM (active)
CCOC(=O)c1ccc(NC(=O)CC2C(=O)N(c3ccccc3)C(=O)N2Cc2cccs2)cc1 (stereo not drawn) | inactive
Cc1cc(=O)n(C)c(=O)n1CCCNc1ccccc1 | 50.1 µM (active)
CN(Cc1ccccc1)c1ncnc2onc(-c3ccc(F)cc3)c12 | inactive
COc1cccc(N2CCN(S(=O)(=O)c3ccc4c(c3)CCCN4C(C)=O)CC2)c1 | inactive
Cc1ccccc1CNC(=O)CCCn1nc(C)c2sc3ccccc3c2c1=O | inactive
Cc1ccc(Nc2ccc3cc(S(=O)(=O)N4CCCCC4)ccc3n2)cc1F | inactive
O=C(NCCCO)C(=O)Nc1c2c(nn1-c1ccccc1)CSC2 | inactive
Oc1c(C(c2ccccn2)N2CCOCC2)ccc2cccnc12 (stereo not drawn) | 3.16 µM (active)
COc1ccc(NC(=O)c2ccc3nc(CCc4ccccc4)oc3c2)c(OC)c1 | inactive
CC1CC(=S)Nc2ccccc2N1Cc1ccccc1 (stereo not drawn) | 39.8 µM (active)
CCOc1ccc(Nc2ncnc3scc(-c4ccc(OC)cc4)c23)cc1 | inactive
Cn1c(COc2ccccc2C(C)(C)C)nc2ccccc21 | inactive
COc1ccccc1-c1nc(C(F)(F)F)c(OC)o1 | inactive
Cc1ccc(-n2c3nc(=O)[nH]c(=O)c-3cc3c(Cl)cccc32)cc1 | inactive
Cc1c(C(=O)Nc2cccc(Cl)c2)oc2ccc(S(=O)(=O)N3CCOCC3)cc12 | inactive
CC(=O)c1ccc(NC(=O)c2nc(-c3ccc(C)cc3)n3c2CCCCC3)cc1 | inactive
